The text below walks through data of PubChem BioAssay (NCATS).

In test [1] the target is Metallo-beta-lactamase type 2 (Klebsiella pneumoniae) (UniProt C7C422). In words: qHTS to identify inhibitors of the New Delhi Metallo-beta-lactamase (NDM): assay validation screen against the NCATS LOPAC Collection (AID 1794843). A digest of the protocol: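 Absorbance at 485 nm from nitrocefin turnover (50 uM solution added), read at plateau, gives the read-out. Compounds in DMSO were incubated first with 2 nM final NDM-1 in pH 7.0 HEPES buffer containing 1 uM ZnSO4 and 0.01% Tween20.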
For orientation: Quantitative high-throughput screening tests each substance at several concentrations.

Test [2] deals with Glutathione peroxidase 1 (Homo sapiens) (UniProt P07203). As to the kind of experiment: Primary qHTS Assay for Inhibitors of Recombinant Selenoprotein Glutathione Peroxidase 1 (GPX1) (AID 1845191). Further: nearly all actives have a fitted effect of over 65% in size. The procedure, abridged:
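GPX1 10 nM, GR 100 nM, GSH 1 mM, NADPH 0.5 mM, CHP 0.5 mM (final). 30-min cpd preincubation, RT. Ex340/Em450 read t=0, t=15 min.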

The target in test [3] is Phospholipid hydroperoxide glutathione peroxidase GPX4 (Homo sapiens) (UniProt P36969). In words: Primary qHTS Assay for Inhibitors of Recombinant Selenoprotein Glutathione Peroxidase 4 (GPX4) (AID 1845192). Further: nearly all actives have a fitted effect of over 65% in size. A digest of the protocol:
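qHTS, GR-coupled: GPX4 200 nM + cpd 30 min RT → GSH 1 mM, NADPH 0.5 mM, GR 100 nM → CHP 0.5 mM start; fluor 340/450 at t0 and t15 min; no-enzyme wells as control.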

Test [4] in a line: Quantitative High-Throughput drug screen in 47 multiple myeloma cell lines against the NCATS MIPE library collection: EJM_DSMZ cell viability assay (AID 1918926; further: nearly all actives have a fitted effect of over 30% in size; further: potency means the concentration at half of the fitted maximal effect). A digest of the protocol:
(§1)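 Primary qHTS used for cherry-picking: cells at 500/well, library compounds for 48 h (37C, 5% CO2), luminescent ATP assay.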

Test [5] can be described thus: Quantitative High-Throughput drug screen in 47 multiple myeloma cell lines against the NCATS MIPE library collection: ARD_JJKsccE7 cell viability assay (AID 1918929; further: potency means the concentration at half of the fitted maximal effect). A digest of the protocol: as §1
Test [6] can be described thus: Quantitative High-Throughput drug screen in 47 multiple myeloma cell lines against the NCATS MIPE library collection: Karpas620_DSMZ cell viability assay (AID 1918959). Further: nearly all actives have a fitted effect of over 30% in size. Further: potency means the concentration at half of the fitted maximal effect. A digest of the protocol:
(§2)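 qHTS of the MIPE 4.0 collection: 500 myeloma cells/well, 48 h drug exposure at 37C in 5% CO2, then CellTiter-Glo for 5 min at room temperature before luminescence reading.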

The nature of test [7]: Quantitative High-Throughput drug screen in 47 multiple myeloma cell lines against the NCATS MIPE library collection: ARP1_JJKsccF8 cell viability assay (AID 1918928; further: nearly all actives have a fitted effect of over 40% in size). A digest of the protocol:
(§3)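 CellTiter-Glo luminescence after 48 h exposure gives viability, scaled between DMSO-only (100%) and media-only (0%) controls. Library compounds are pinned onto 500 myeloma cells per well, incubated at 37C with 5% CO2.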

A short description of test [8]: Quantitative High-Throughput drug screen in 47 multiple myeloma cell lines against the NCATS MIPE library collection: KMM1_JCRB cell viability assay (AID 1918960). Further: nearly all actives have a fitted effect of over 30% in size. Further: potency means the concentration at half of the fitted maximal effect. A digest of the protocol: as §3
Test [9] can be described thus: Quantitative High-Throughput drug screen in 47 multiple myeloma cell lines against the NCATS MIPE library collection: Karpas417_ECACC cell viability assay (AID 1918961). Further: potency means the concentration at half of the fitted maximal effect. The following applies: Karpas417 myeloma viability, CellTiter-Glo ATP luminescence, 48 h; viability (% of DMSO): at 45.8 µM (top of the series). The procedure, abridged: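 Luminescent ATP measurement with CellTiter-Glo gives viability, scaled between DMSO-only wells (100%) and media-only wells (0%). Cells, 500 per well, faced library compounds for 48 hours at 37C.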
(Cellular ATP, detected with luciferase, serves as a proxy for viable cell number.)

Test [10] in a line: Quantitative High-Throughput drug screen in 47 multiple myeloma cell lines against the NCATS MIPE library collection: FR4_PLB cell viability assay (AID 1918924; further: nearly all actives have a fitted effect of over 35% in size; further: potency means the concentration at half of the fitted maximal effect). The procedure, abridged:
as §2

The nature of test [11]: Quantitative High-Throughput drug screen in 47 multiple myeloma cell lines against the NCATS MIPE library collection: Delta47_JCRB cell viability assay (AID 1918925; further: nearly all actives have a fitted effect of over 45% in size; further: potency means the concentration at half of the fitted maximal effect). A digest of the protocol:
as §1

A short description of test [12]: Quantitative High-Throughput drug screen in 47 multiple myeloma cell lines against the NCATS MIPE library collection: AMO1_DSMZ cell viability assay (AID 1918927; further: nearly all actives have a fitted effect of over 30% in size; further: potency means the concentration at half of the fitted maximal effect). The procedure, abridged: as §1
Test [13] in a line: Quantitative High-Throughput drug screen in 47 multiple myeloma cell lines against the NCATS MIPE library collection: KHM11_PLB cell viability assay (AID 1918962). Further: nearly all actives have a fitted effect of over 35% in size. Further: potency means the concentration at half of the fitted maximal effect. A digest of the protocol: as §2

Results filed as inconclusive are left out. The source made the active and inactive calls. The call rests on the fitted dose curve; in most records, active means well fitted curve in the direction sought with a large enough effect; inconclusive means small, poorly fitted or top-dose-only effect, or another doubt; inactive means no such curve, though single readings can be large; an effect the other way counts as inactive or inconclusive.

Sequence of Metallo-beta-lactamase type 2 (Klebsiella pneumoniae) (C7C422 whole entry, looked up): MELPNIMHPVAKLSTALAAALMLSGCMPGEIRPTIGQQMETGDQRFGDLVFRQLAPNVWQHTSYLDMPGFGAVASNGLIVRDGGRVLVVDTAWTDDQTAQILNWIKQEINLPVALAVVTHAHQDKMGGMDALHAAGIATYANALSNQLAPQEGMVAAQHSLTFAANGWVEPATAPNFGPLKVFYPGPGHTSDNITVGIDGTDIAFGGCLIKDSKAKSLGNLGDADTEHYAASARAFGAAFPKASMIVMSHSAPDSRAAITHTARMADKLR
Sequence of Glutathione peroxidase 1 (Homo sapiens) (P07203 whole entry, looked up): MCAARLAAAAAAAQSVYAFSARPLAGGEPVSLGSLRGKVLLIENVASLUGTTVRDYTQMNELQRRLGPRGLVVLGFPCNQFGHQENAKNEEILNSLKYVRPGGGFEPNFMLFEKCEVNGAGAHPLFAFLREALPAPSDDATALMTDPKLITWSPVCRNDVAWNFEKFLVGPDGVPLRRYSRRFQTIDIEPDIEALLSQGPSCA
Sequence of Phospholipid hydroperoxide glutathione peroxidase GPX4 (Homo sapiens) (P36969 whole entry, looked up): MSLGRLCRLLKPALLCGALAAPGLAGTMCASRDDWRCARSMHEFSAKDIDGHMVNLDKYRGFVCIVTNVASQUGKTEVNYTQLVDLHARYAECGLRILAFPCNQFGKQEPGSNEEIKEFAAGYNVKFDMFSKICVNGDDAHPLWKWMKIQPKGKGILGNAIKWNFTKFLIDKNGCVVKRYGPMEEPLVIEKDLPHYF

Consider `Fc1ccc([C@@H]2CCNC[C@H]2COc2ccc3c(c2)OCO3)cc1`, for which the call in test [1] was inactive. Moreover, the Potency entry in test [2], in test [3], in test [4], in test [5] and in test [6] was “inactive” throughout.

On to `CN1C(C(=O)Nc2ccccn2)=C(O)c2ccccc2S1(=O)=O`, for which the outcome in [1] was inactive. Besides, the Potency entry in test [2], in test [3], in test [4], in [7], in test [5] and in [8] was “inactive” in each case. Moreover, the Potency result in [9] was “inactive”.

On to `CN1CCN2c3ccccc3Cc3ccccc3C2C1` (configuration not stated), for which the call in test [1] was inactive. The Potency result in [2], in test [3] and in test [6] was “inactive” throughout.

`CCCNCC(O)COc1ccccc1C(=O)CCc1ccccc1` (configuration not stated): in [1], the compound was classed as inactive. The Potency result in [2], in test [3], in test [10] and in [7] was “inactive” in each case.

For `Nc1nc2c(ncn2COC(CO)CO)c(=O)[nH]1`, in [1], the compound was called inactive. The Potency result in [3] is “inactive”. In addition, the Potency is 26.4 µM (active) in test [10]; 18.7 µM (active) in test [11]; 14.8 µM (active) in test [4]; 13.2 µM (active) in test [12]; 4.18 µM (active) in test [5]; 6.62 µM (active) in test [8]. Moreover, the Potency in [9] was 11.8 µM (active); in test [13] it was 20.9 µM (active).

As to `CC(C)(C)C(=O)Oc1ccc(S(=O)(=O)Nc2ccccc2C(=O)NCC(=O)O)cc1`, the compound was called inactive in test [1]. For the same compound, the Potency result in test [2], in test [3], in test [10], in [12], in test [7] and in test [5] was “inactive” in each case. In [6], the Potency result is “inactive”.

For `CN1CCC(=C2c3ccccc3C=Cc3ccccc32)CC1`, the call in test [1] was inactive. Also, the Potency entry in test [2], in test [3], in test [5] and in [9] was “inactive” throughout. For the same compound, the Potency in test [11] was 9.35 µM (active).

Regarding `Clc1ccc2nsnc2c1NC1=NCCN1`, the outcome in [1] was inactive. Besides, the Potency entry in test [2], in test [3], in test [10], in [4] and in test [8] was “inactive” each time.

For the compound `Cn1ccc2cc3c(cc21)CCN3C(=O)Nc1cccnc1`, in test [1], the compound was called inactive. Further, the Potency result in test [3], in test [10], in test [4], in test [7] and in [6] was “inactive” each time. In addition, the Potency in test [12] was 23.5 µM (active).

As to `CC(C)NCC(O)c1ccc(O)c(O)c1` (configuration not stated), the compound was classed as inactive in test [1]. The Potency result in [2], in test [3] and in [13] was “inactive” throughout. Also, the Potency in test [4] is 14.8 µM (active); in [12] it was 5.26 µM (active); in [5], 5.9 µM (active); in test [6] it was 14.8 µM (active); in test [8], 2.64 µM (active); in [9], 1.48 µM (active).

Consider `NS(=O)(=O)c1cc2c(cc1Cl)NCNS2(=O)=O`, for which the call in test [1] was inactive. Further, the Potency result in test [2], in test [3], in test [11], in test [7], in [5] and in test [6] was “inactive” in each case. For the same compound, the Potency entry in test [8] was “inactive”. Also, the Potency in [9] is 0.0066 µM (active).

As to `CN(C)C(=O)C(CCN1CCC(O)(c2ccc(Cl)cc2)CC1)(c1ccccc1)c1ccccc1`, in [1], the compound was called inactive. Further, the Potency result in test [3], in [12], in [5] and in test [6] was “inactive” each time. Besides, the Potency was 20.9 µM (active) in [10], 20.9 µM (active) in test [11] and 18.7 µM (active) in [13].

For `Clc1ccccc1C(c1ccccc1)(c1ccccc1)n1ccnc1`, the Potency entry in test [2], in test [3], in [4] and in test [13] was “inactive” each time. Also, in test [9], the Potency is 0.0093 µM (active).
